Source: the supplement of paper PMC4237247

Tested on: HeLa
Assay: percent cells in G1/S phase; higher = more G1/S content
Details: 10 µM; 20 h; hit class: G2/M-phase inhibitor
Method: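 HTS of 79,827 drug-like compounds at 10 uM. HeLa cells in 384-well plates were treated for 20 h, fixed, stained with Vybrant DyeCycle Green and scanned on an Acumen eX3 cytometer to give per-well cell cycle profiles. Only G2/M hits (>=67% G2/M) are listed.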

Compound	percent cells in G1/S phase [%]
CN1Cc2c(ccc3c2OCO3)[C@@H]2[C@H]1c1cc3c(cc1C[C@@H]2O)OCO3 [Chelidonine monohydrate (+)]	19.8
